Sampled rows, rich in hits. Any-hit rate of the full collection: about 21%.
MRP resist rev: reversal of MRP1-mediated doxorubicin resistance, primary screen, H69AR cells, doxorubicin co-treatment; H69AR cells + 2 uM doxorubicin, CellTiter-Glo, 72 h; differential viability (reversal), % at 10 µM; hit rate 0.04% among 85,000; AID 602, 2007;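 active = viability drop by adding the cancer drug above about 55%, with treated viability meeting a 40% cutoff, limit read from the data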;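 also: larger differential means the compound sensitizes cells more to doxorubicin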
CYP2C9 activ: human CYP2C9 activators, primary screen, biochemical, luminescence. recombinant CYP2C9, luciferin-H conversion; stronger effect = higher value; factor 1 = untreated enzyme, 0 = blocked. activation factor at 5 µM. hit rate 1.4% among 96,000;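 active = activation factor of 2 or more for CYP2C9 at a 5 µM dose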
Target sequence (P11712 whole entry, looked up): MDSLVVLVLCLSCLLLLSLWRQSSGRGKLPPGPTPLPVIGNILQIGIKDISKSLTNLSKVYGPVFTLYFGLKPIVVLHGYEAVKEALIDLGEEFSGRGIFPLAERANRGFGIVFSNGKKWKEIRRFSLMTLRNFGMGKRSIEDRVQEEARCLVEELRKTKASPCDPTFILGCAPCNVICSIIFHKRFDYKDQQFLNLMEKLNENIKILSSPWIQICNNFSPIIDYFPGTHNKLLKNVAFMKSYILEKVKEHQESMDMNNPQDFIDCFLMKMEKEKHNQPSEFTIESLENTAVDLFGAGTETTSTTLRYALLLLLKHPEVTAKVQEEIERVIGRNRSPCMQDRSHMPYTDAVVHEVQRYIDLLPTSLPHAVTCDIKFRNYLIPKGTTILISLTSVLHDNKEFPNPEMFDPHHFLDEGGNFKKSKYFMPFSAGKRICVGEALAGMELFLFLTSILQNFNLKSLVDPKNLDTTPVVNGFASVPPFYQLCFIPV
CYP2C19 act: human CYP2C19 activators, primary screen, biochemical, luminescence. Cytochrome P450 2C19 (Homo sapiens), P33261. activation factor at 5 µM. 96,000 tested, under 10 active. recombinant CYP2C19, luciferin-H EGE luminescence; stronger effect = higher value; 0 = fully inhibited enzyme, 1 = untreated enzyme;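 active = activation factor of at least 2 at 5 µM in the primary screen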
CYP2C9 inh: blockers of cytochrome P450 2C9 activity – biochemical, luminescence, ADME assay, primary screen; AID 777, 2007; inhibition, % at 5 µM; hit rate 20% among 96,000; CYP2C9 Supersomes, luciferin-H conversion;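 active = blocking of liver enzyme CYP2C9 beyond about 50% at 5 µM, limit read from the data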
MRP1 act: H69AR viability gain despite doxorubicin, primary screen, MRP-1 activator project, H69AR cells, CellTiter-Glo | viability rescue | viability increase, % at 10 µM | hit rate 0.61% among 140,000 | AID 799, 2007;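 active = viability gain under doxorubicin at or above a set limit, the compound median plus 3 SD, cut at about 4.7% in these data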;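 also: MRP-1 overexpressing cells given doxorubicin 25 µM after compound pretreatment; 18-22 h compound pretreatment then 72 h with doxorubicin before readout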
CYP2C19 inh: blockers of cytochrome P450 2C19 activity – biochemical, luminescence, ADME assay, primary screen. hit rate 21% among 96,000. CYP2C19 Supersomes, luciferin-H EGE luminescence, 30 min. P33261. AID 778, 2007. inhibition, % at 5 µM;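 active = CYP2C19 inhibition above a set limit at 5 µM in the primary screen, cut at about 50% in these data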
Of the large screens only hits and unclear results are named; the others gave an inactive call.

COC(=O)COc1ccc(S(=O)(=O)NCc2ccncc2)cc1	CYP2C9 inh 70, CYP2C19 inh 99
COC(=O)c1cccc(NC(=O)Cc2ccc(OC)cc2)c1C	CYP2C9 inh 67.2, CYP2C19 inh 92.3
O=C(CN1CCN(S(=O)(=O)c2ccc3ccccc3c2)CC1)Nc1ccc2c(c1)CCC2	none (no result: MRP resist rev, CYP2C9 activ, CYP2C19 act, CYP2C9 inh, CYP2C19 inh)
CCC(C)[C@H](NC(=O)NCCCn1ccnc1)C(=O)OC (stereo partly specified)	none (no result: MRP resist rev, CYP2C9 activ, CYP2C19 act, CYP2C9 inh, CYP2C19 inh)
Cc1ccc(N(CC(=O)Nc2ccc(F)cc2)S(=O)(=O)N2CCCC2)cc1	CYP2C9 inh 62.1 (no result: MRP resist rev)
CCOc1ccccc1NC(=O)COn1nnc2ccc(Cl)cc21	CYP2C19 inh 56
CCN(CC(=O)Nc1ccc2c(c1)OCCO2)Cc1cc(=O)oc2c(C)c(C)ccc12	CYP2C9 inh 84, CYP2C19 inh 92
CCOc1cc(CNCCO)cc(Br)c1OCc1cccs1	none (no result: MRP resist rev)
c1ccc(CN2CCN(c3ncnc4nc[nH]c34)CC2)cc1	none
CCc1ccc(C2CC(c3ccco3)=NN2S(C)(=O)=O)cc1 (stereo unspecified)	CYP2C19 inh 62 (no result: MRP resist rev)
O=C(Cc1ccc(-n2cnnn2)cc1)NC12CC3CC(CC(C3)C1)C2	none
CCC(=O)NC(Nc1sc2c(c1C(=O)OC)CCN(C)C2)(C(F)(F)F)C(F)(F)F	none (no result: CYP2C9 activ, CYP2C19 act, CYP2C9 inh, CYP2C19 inh)
CCOC(=O)c1nc(Nc2ccc(C)cc2)c2ccccc2n1	CYP2C9 inh 66.0, CYP2C19 inh 70.6
COCCNC(=S)NC12CC3CC(CC(C3)C1)C2	none
Cc1cc(C)c(S(=O)(=O)Nc2ccc(OCC(=O)O)cc2)c(C)c1	none
O=C(c1ccccc1)N1CCC(c2nc3c(nnn3Cc3ccccc3Cl)c(=O)[nH]2)CC1	CYP2C9 inh 63
COC(=O)c1ccccc1NC(=O)CN(c1cc(OC)ccc1OC)S(C)(=O)=O	CYP2C9 inh 97.7, CYP2C19 inh 90.7
Cc1cc(=O)n(CC(C)O)c(O)c1C#N (stereo unspecified)	none (no result: CYP2C9 activ, CYP2C19 act, CYP2C9 inh, CYP2C19 inh)
CC(=O)Nc1ccc(C(=O)CSc2ncn(-c3ccccc3)n2)cc1	CYP2C9 inh 75, CYP2C19 inh 67
CCOc1ccc(N2C(=O)/C(=C\c3ccccc3OC)S(=O)(=O)C2c2cccc([N+](=O)[O-])c2)cc1 (stereo unspecified)	none (no result: MRP resist rev, CYP2C9 activ, CYP2C19 act, CYP2C9 inh, CYP2C19 inh)
COc1ccc(C2C(C#N)=C(N)OC3=C2C(=O)CC(C)(C)C3)c([N+](=O)[O-])c1OC (stereo unspecified)	CYP2C9 inh 71 (no result: MRP resist rev)
Cn1c(SCC(=O)N/N=C/C=C/c2ccco2)nc2ccccc21	none (no result: MRP resist rev, CYP2C9 activ, CYP2C19 act, CYP2C9 inh, CYP2C19 inh)
CCN(CCCNC(=O)C1CCN(S(=O)(=O)c2cnc[nH]2)CC1)c1cccc(C)c1	CYP2C9 inh 88, CYP2C19 inh 78
COC(=O)NCc1ccc(Cl)c(Cl)c1	CYP2C19 inh 64
COc1cccc(C2CC(c3cccc(NS(C)(=O)=O)c3)=NN2C(=O)c2ccccc2)c1OC (stereo unspecified)	none (no result: MRP resist rev, CYP2C9 activ, CYP2C19 act, CYP2C9 inh, CYP2C19 inh)
CCOC(=O)c1cnc(SCc2nc(N)nc(Nc3ccc(F)cc3)n2)nc1N	CYP2C9 inh 66, CYP2C19 inh 72
Cc1onc(-c2ccccc2Cl)c1C(=O)N1CCN(c2ccccc2)CC1	none
Cc1noc(C)c1C(=O)N1CCc2ccccc21	none
CCOc1ccc(C(C)=O)cc1CSc1nnc(-c2cccs2)n1CC1CCCO1 (stereo unspecified)	CYP2C9 inh 82, CYP2C19 inh 90
Cc1ccc2nc(/N=C(\N)NC(=O)N3c4ccccc4Sc4ccccc43)nc(C)c2c1	MRP1 act 8.7 (no result: MRP resist rev, CYP2C9 activ, CYP2C19 act, CYP2C9 inh, CYP2C19 inh)
Nc1c(S(=O)(=O)c2ccccc2)c2nc3ccccc3nc2n1/N=C/c1ccco1	none
N#CC1=C(N)OC2=C(C(=O)CCC2)C1CCc1ccccc1 (stereo unspecified)	CYP2C9 inh 92, CYP2C19 inh 94

Source: PubChem BioAssay (several laboratories)
